# Assay outcomes: PubChem BioAssay, National Center for Advancing Translational Sciences (NCATS)
# Gal4-VP16 FLuc: Gal4-VP16 reporter inhibition counter-screen; Drosophila S2 Gal4-VP16 UAS-luciferase, luminescence, 20 h; 310,000 compounds, 3.5% hits; AID 2546; Potency, µM (titrated, usually from 53.6 µM), without a hit: top-dose activity, negative = inhibition, most hits filed as inhibitors;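 note: Gal4-VP16 expression switched on by copper sulfate through the metallothionein promoter; nearly all actives have a fitted effect of over 50% in size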
# Sfp inh: blocks B. subtilis Sfp PPTase activity. 310,000 compounds, 3.5% hits. Biochemical Sfp PPTase activity, qHTS. AID 1490. Q9F4F7. Potency, µM, for inactives: largest response in the series, negative = inhibition, usual class: inhibitors;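 note: the enzyme is Sfp with the accession as filed and its product quenches rhodamine fluorescence; 0% = enzyme reaction without inhibitor and -100% = no enzyme wells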
#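 Buffer: 50 mM Hepes-Na pH 7.6, 10 mM MgCl2, 0.01% Nonidet P-40, 0.01% BSA. Enzyme 15 nM, pre-exposed to compound 15 min; substrates then added and fluorescence change tracked over 30 min.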
# PLK1 PBD inh: inhibitors of human PLK1 polo-box domain binding | 360,000 compounds, 2.8% hits | Potency, µM, inactives show max response, negative = inhibition, usual class: inhibitors | Plk1 PBD binding of FITC phosphopeptide, fluorescence polarization | P53350; note: series mostly up to about 57 µM; nearly all actives have a fitted effect of over 65% in size
# Target sequence (P53350 whole entry, looked up, the tested form may be a part): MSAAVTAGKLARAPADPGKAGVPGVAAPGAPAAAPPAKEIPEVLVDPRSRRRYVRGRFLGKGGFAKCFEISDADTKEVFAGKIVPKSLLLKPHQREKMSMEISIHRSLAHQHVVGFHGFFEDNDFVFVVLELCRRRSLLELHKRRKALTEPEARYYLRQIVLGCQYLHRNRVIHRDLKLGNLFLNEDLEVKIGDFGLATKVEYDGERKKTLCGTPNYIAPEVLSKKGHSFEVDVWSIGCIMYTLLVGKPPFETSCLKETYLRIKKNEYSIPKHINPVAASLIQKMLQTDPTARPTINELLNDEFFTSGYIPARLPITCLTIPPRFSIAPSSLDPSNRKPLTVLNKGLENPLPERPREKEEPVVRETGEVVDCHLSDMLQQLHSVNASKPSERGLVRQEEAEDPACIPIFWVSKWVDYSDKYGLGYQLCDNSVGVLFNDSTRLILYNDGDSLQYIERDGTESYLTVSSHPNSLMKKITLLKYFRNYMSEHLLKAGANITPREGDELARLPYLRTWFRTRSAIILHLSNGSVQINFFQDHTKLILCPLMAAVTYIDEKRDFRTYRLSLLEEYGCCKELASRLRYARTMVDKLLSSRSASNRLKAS
# RORg inh: ROR gamma (mouse) transcription inhibition; 310,000 compounds, 5.4% hits; Potency, µM (top dose mostly 53.6 µM), without a hit: top-dose activity change, negative = inhibition, hits mostly inhibitors; Drosophila S2 Gal4-RORgamma UAS-luciferase reporter, 20 h; note: nearly all actives have a fitted effect of over 60% in size
#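 ROR gamma transcriptional activity was tracked as Gal4-UAS luciferase output in stably transfected Drosophila Schneider cells, with compound added 1 hr before 700 uM copper sulfate induction and a 20 hr ambient-temperature incubation.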
# ALDH1A1 inh: ALDH1A1 (human) enzyme inhibition | 220,000 compounds, 7.3% hits | P00352 | Potency, µM (doses to about 75.3 µM), without a hit: top-dose activity, negative = inhibition, usual class: inhibitors | Purified ALDH1A1, NADH fluorescence, propionaldehyde substrate; active = well fitted inhibition curve with a large enough effect, not every such curve was filed as active; inconclusive = small, poorly fitted or top-dose-only effect, or another doubt; inactive = no such curve, though single readings can be large or run the other way;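 note: plate controls were no enzyme wells and a reference inhibitor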
# * = called active by the depositor; ? = inconclusive; nt = no result given; [ ] = remark or other dose. Shown are actives, neighbours in structure and some others; about 12% of the full set was active somewhere. Unless noted, calls come from the whole dose curve; as a rule, active = well fitted curve in the direction sought with a large enough effect; inconclusive = small, poorly fitted or top-dose-only effect, or another doubt; inactive = no such curve, though single readings can be large; an effect the other way counts as inactive or inconclusive. Unless noted, % is set by controls: 0 for no effect and ±100 for the full control effect; potency is the fitted concentration of half-maximal effect.
SMILES,Gal4-VP16 FLuc,Sfp inh,PLK1 PBD inh,RORg inh,ALDH1A1 inh
N#Cc1ccc(-c2ccco2)nc1SCc1ccccc1,11.3%,-8.6%,-3.9%,41.9%,?
S=c1[nH]nc(C2CCCCC2)n1/N=C/c1ccccc1Br,?,-6.3%,11.9µM*,?,nt
O=C(NCCN1CCCCC1)c1ccc(Cc2nc3ccccc3[nH]2)cc1,nt,nt,nt,nt,6.3%
Cc1cc(C)c2nc(NC(=O)c3ccc(OCC4CCCO4)cc3)sc2c1 (centres undefined),-17.1%,-11.4%,-0.9%,1µM*,?
CCN(CC)c1ccc2c(c1)CCCN2,?,-6.5%,nt,2.82µM*,25.1µM*
NS(=O)(=O)c1cccc(NC(=O)COC(=O)Cc2n[nH]c(=O)c3ccccc23)c1,nt,nt,-9.3%,nt,nt
O=C(/C=C/c1cn(CC(O)CN2CCCCC2)c2ccccc12)c1cccs1 (centres undefined),-25.9%,-21.9%,7.5%,2.5%,14.1µM*
COc1cc(C(=O)Cc2nc3ccccc3n2C)cc(OC)c1OC,12.6µM*,17.0%,-10.7%,6.31µM*,nt
COC(=O)C(C)Sc1n[nH]c(=S)s1 (centres undefined),3.5%,50.1µM*,?,-16.0%,20µM*
CO[C@H]1COC(=O)CCC[C@@H](C)[C@H](OC)COC(=O)[C@H]2CCCN2C(=O)C/C=C\[C@@H]1C,3.3%[10 µM],-6.3%,nt,1.4%[10 µM],8.5%[13.5 µM]
O=C(NC(=S)NCCC1=CCCCC1)c1cncc(Br)c1,8.91µM*,-4.0%,-7.3%,4.47µM*,?
Cc1ccc(C)c(NC(=S)NC(C)C(c2cccs2)N2CCOCC2)c1 (centres undefined),11.2µM*,14.5%,-5.5%,5.01µM*,-10.6%
COc1ccc(OC)c(CCNC(=O)CN2C(=O)CCSc3ccccc32)c1,9.9%,20.7%,-13.5%,8.4%,nt
CC(=O)Nc1cccc(-c2nc3ccccc3[nH]2)c1,-9.6%,-3.3%,-1.5%,-0.2%,?
Nc1cccc2c1nnn2C1OC(CO)C(O)C(O)C1O (centres undefined),-6.9%,14.5%,nt,-3.2%,-5.2%
COc1cc(NC(=O)CN2C(=O)C(=O)N(C3CCCC3)C2=O)cc(OC)c1,nt,nt,-12.2%,nt,nt
COc1ccc(/C=C/C2=CC3(C)CC2(C)C(c2ccc(OC)cc2)CC3=O)cc1 (centres undefined),-3.4%[10 µM],-24.2%,nt,-1.0%[10 µM],-0.8%[13.5 µM]
Cc1cc(O)c(C=O)c2c1C(=O)Oc1c(COC(=O)/C=C/C(=O)O)c(O)c(C(=O)O)c(C)c1O2,-6.0%,-52.1%,nt,34.5%,4.47µM*
CN1OC[C@@H]2CN(Cc3cc(Cl)cc(Cl)c3)[C@H](c3cccc(-c4ccc(C#N)cc4)c3)C[C@@H]21,nt,nt,-9.6%,nt,nt
COC(=O)[C@@]12C[C@@H](CC(=O)N3CCN(C(=O)c4ccco4)CC3)C(=O)N(Cc3cccc4ccccc34)C1=CCC(C)(C)C2,nt,nt,-13.7%,nt,nt
CCc1nc2c(OCC3COc4ccccc4O3)cccn2c1N(C)C(=O)c1cccs1 (centres undefined),nt,nt,-9.4%,nt,nt
O=C(CC[C@H]1O[C@@H](n2ccc(=O)[nH]c2=O)[C@H](O)[C@@H]1O)NCCCc1ccccc1,nt,nt,3.4%,nt,nt
Cc1cc(C2=NNC(=NCCc3ccccc3)SC2)c(C)n1CC1CCCO1 (centres undefined),-6.9%,50.1µM*,-18.1%,23.7%,?
Cc1nc2ccccc2nc1-c1ccc(N=[N+]([O-])c2ccc(-c3nc4ccccc4nc3C)cc2)cc1,nt,nt,nt,nt,2.0%[13.5 µM]
CCN1CCN(CCNC(=O)c2ccc(/C=C3/Sc4ccccc4N(Cc4cccc(Cl)c4)C3=O)cc2)CC1,?,50.1µM*,-0.8%,-43.5%,-7.5%
SMILES,Gal4-VP16 FLuc,Sfp inh,PLK1 PBD inh,RORg inh,ALDH1A1 inh
COc1ccccc1NC(=S)NCc1ccc(S(N)(=O)=O)cc1,-16.4%,10.4%,-20.4%,-22.0%,1.6%
CS(=O)(=O)N1CCCCC1c1cc(C(=O)Nc2ccccc2Cl)no1 (centres undefined),nt,nt,-8.9%,nt,nt
Cc1occc1C(=O)N=Nc1c(O)n(C)c2ccccc12,-7.3%,-0.4%,-11.9%,-2.9%,2.5%
CCC(C)c1ccc(O[C@@H]2O[C@H](CO)[C@@H](O)[C@H](O)[C@H]2NC(C)=O)cc1 (some centres undefined),1.6%,6.7%,nt,7.7%,-22.4%
C[C@@H]1CCC2[C@@H](C)[C@@H](O)O[C@@H]3O[C@@]4(C)CC[C@@H]1[C@@]23OO4 (some centres undefined),-24.5%,7.2%,nt,-7.5%,?
Cc1cccc(C(O)c2ncc(-c3ccc(F)cc3)[nH]2)c1C (centres undefined),nt,nt,-2.3%,nt,nt
Cc1ccccc1-c1cc2nc(Oc3cccc4ccccc34)n(C)c(=O)c2s1,nt,nt,-3.1%,nt,nt
Cc1ccc(NC(=S)NCCc2ccc(S(N)(=O)=O)cc2)c(C)c1,nt,nt,-7.0%,nt,nt
CCOc1ccccc1NC(=O)Nc1cccc(S(N)(=O)=O)c1,14.4%,3.1%,-10.8%,-0.1%,3.4%
O=C(NC(O)C(=O)c1cccs1)c1cccnc1 (centres undefined),-0.5%,4.7%,-12.5%,?,10µM*
O=C(O/N=C\c1ccc(N2CCCCC2)c([N+](=O)[O-])c1)c1c(F)cccc1F,-0.1%,6.2%,-1.0%,34.6%,17.8µM*
CCOC(=O)N/N=C/c1cn(CCCOc2ccc(C)cc2)c2ccccc12,1.78µM*,7.9%,-6.1%,1.41µM*,?
Cc1ccc(C(=O)NC(=S)NNC(=O)COc2ccccc2C)cc1,?,-50.1%,-10.8%,3.98µM*,11.2µM*
Cc1ccc(C2C3=C(CCCC3=O)Nc3[nH]c(=S)[nH]c(=O)c32)cc1 (centres undefined),-4.5%,7.94µM*,?,-9.1%,?
CC(C)COc1ccc(CNC(=S)Nc2ccccc2)cc1Cl,12.6µM*,21.3%,-5.9%,5.01µM*,nt
Cc1cc(/C=N\NC(=O)CC(=O)NC2CCCCC2)c(C)n1-c1ccc(Cl)c(Cl)c1,-4.5%,1.0%,-0.4%,15.9%,-7.1%
CC(=O)OCC(=O)[C@]1(O)C(C)CC2C3CCC4=CC(=O)C=C[C@@]4(C)[C@]3(F)C(O)C[C@@]21C (some centres undefined),0.1%,10.8%,nt,32.5%,4.5%
COc1cc(S(=O)(=O)N(Cc2cccnc2)Cc2ccco2)ccc1-n1cnnn1,-14.4%,0.6%,-3.1%,6.3%[10 µM],?
COc1ccc(NS(=O)(=O)c2cc(NC(=O)[C@H](C)NC(N)=O)ccc2N2CCCC2)cc1,nt,nt,-9.5%,nt,nt
CCN(CC)c1ccc(NC(=O)CCS(=O)(=O)c2cccc3nsnc23)c(C)c1,-15.2%,-0.3%,-18.1%,-12.4%,28.2µM*
O=C(NN=C1CCCCCCC1)c1ccc(F)cc1,19.8%,-5.4%,18.9µM*,?,-11.7%
CC(/C=N/Nc1nc2ccccc2[nH]1)=C\c1ccccc1,7.08µM*,-18.8%,-7.9%,6.31µM*,5.1%
CCc1nc(C)cn1S(=O)(=O)c1ccc([N+](=O)[O-])cc1,-9.0%,13.3%,-10.8%,1.0%,14.2%
CC(=C/c1ccccc1)/C=N/n1c(C)n[nH]c1=S,6.31µM*,-7.4%,-3.9%,8.91µM*,nt
Cc1ccc(OC(=O)COc2ccccc2C)c(-n2nc3ccccc3n2)c1,?,5.3%,?,?,31.6µM*
CCOC(=O)N/N=C1/C[C@@H](O)[C@@H](O)[C@@H]2[C@@H]3C(=O)N(Cc4ccccc4)C(=O)[C@H]3CC[C@H]12,3.3%[10 µM],16.3%,nt,-18.7%[10 µM],-11.3%[13.5 µM]
CN(C(=O)CSc1nc2ccc(Br)cc2c(=O)n1Cc1ccco1)C1CCS(=O)(=O)C1 (centres undefined),-9.0%,-8.7%,-4.8%,?,12.6µM*
COC(=O)C1=C(C)Nc2nnnn2C1c1cccs1 (centres undefined),-5.4%,12.6%,-1.1%,-0.5%,2.82µM*
